Records with an inconclusive call do not appear. Calls of active or inactive are those of the source. How the source made its calls, unless noted: active means hit-call score of the fitted dose curve at least 0.9, where 1 is the maximum; inactive means score below 0.9.
Tests used:
[1] = biological target: human Thyroid Receptor alpha (THRa1), THRA (gene 7067) (UniProt P10827); assay: ATG_THRa1_TRANS: Attagene TRANS-FACTORIAL HepG2 Assay for human Thyroid Receptor alpha (THRa1) (AID 2283014; active means hit-call score of the fitted dose curve at least 0.9, where 1 is the maximum)
In short: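 HepG2 cells transiently transfected with multiplexed GAL4-UAS reporter units for exogenous chimeric THRa1-Gal4; reporter mRNA measured 24 h after dosing by RT-PCR, 6-FAM labelling, HpaI digestion and capillary electrophoresis. Gain-of-signal fitted versus DMSO baseline.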

[2] = read-out: E-selectin (Homo sapiens) (UniProt P16581); assay: BSK_3C_Eselectin: BioMAP Diversity Plus: 3C Assay for Eselectin Biomarker Activity (AID 2283015); conditions: primary human endothelial cells (HUVEC); actives raise or lower the signal
In short: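 Primary human umbilical vein endothelial cells (3C system) were dosed with chemical and cell-surface E-selectin measured by ELISA 24 h later. Bidirectional curve fitting used DMSO as negative control and baseline.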

[3] = read-out: Interleukin-1 alpha (IL1a), IL1A (gene 3552); assay: BSK_BE3C_IL1a: BioMAP Diversity Plus: BE3C Assay for Interleukin-1 alpha (IL1a) Biomarker Activity (AID 2283016); conditions: primary human bronchial epithelial cells; actives raise or lower the signal
In short: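 Human primary bronchial epithelial cells, 24 h chemical exposure; IL-1a quantified by ELISA, fitted bidirectionally against DMSO. Cytotoxicity assessed in parallel by SRB total-protein staining at the time of measurement.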

[4] = read-out: Monocyte Chemoattractant Protein-1 (MCP1), CCL2 (gene 6347); assay: BSK_3C_MCP1: BioMAP Diversity Plus: 3C Assay for Monocyte Chemoattractant Protein-1 (MCP1) Biomarker Activity (AID 2283017); conditions: primary human endothelial cells (HUVEC); actives raise or lower the signal
In short: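 Primary human umbilical vein endothelial cells (3C system) were exposed to test chemical for 24 h, after which MCP-1 was quantified by ELISA. Activity was fitted bidirectionally against DMSO as negative control and baseline.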

[5] = read-out: Human Leukocyte Antigen - DR isotype (HLADR), HLA-DRA (gene 3122); assay: BSK_3C_HLADR: BioMAP Diversity Plus: 3C Assay for Human Leukocyte Antigen - DR isotype (HLADR) Biomarker Activity (AID 2283019); conditions: primary human endothelial cells (HUVEC); actives raise or lower the signal
In short: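 Primary human umbilical vein endothelial cells (3C system) were dosed with compound and cell-surface HLA-DR was quantified by ELISA at 24 h. Activity was fitted bidirectionally against DMSO as negative control and baseline.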

[6] = read-out: Interleukin-8 (IL8), CXCL8 (gene 3576); assay: BSK_3C_IL8: BioMAP Diversity Plus: 3C Assay for Interleukin-8 (IL8) Biomarker Activity (AID 2283020); conditions: primary human endothelial cells (HUVEC); actives raise or lower the signal
In short: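 Primary human umbilical vein endothelial cells were dosed for 24 h. IL-8 was quantified by ELISA and fitted bidirectionally against DMSO. Cytotoxicity was assessed in parallel cultures by SRB staining at 560 nm.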

[7] = read-out: Monokine induced gamma interferon (MIG), CXCL9 (gene 4283); assay: BSK_3C_MIG: BioMAP Diversity Plus: 3C Assay for Monokine induced gamma interferon (MIG) Biomarker Activity (AID 2283021); conditions: primary human endothelial cells (HUVEC); actives raise or lower the signal;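 on AC50: MIG protein level measured by immunoassay in the treated endothelial cultures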
In short: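 HUVEC primary endothelial cultures dosed with chemical; MIG quantified by ELISA at 24 h. Data fitted bidirectionally against DMSO control, with parallel SRB total-protein staining for cytotoxicity.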

[8] = BSK_3C_SRB: Viability Assessment in the BioMAP Diversity Plus: 3C Assay (AID 2283023); conditions: primary human endothelial cells (HUVEC);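 further: fitted both ways against DMSO so a hit may be signal rise or drop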
In short: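 Primary human umbilical vein endothelial cells in the 3C system were read 24 h after compound dosing. Total protein was stained with 0.1% sulforhodamine B after 10% TCA fixation and read at 560 nm, with bidirectional fitting against DMSO as baseline.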

[9] = read-out: Monocyte Chemoattractant Protein-1 (MCP1), CCL2 (gene 6347); assay: BSK_4H_MCP1: BioMAP Diversity Plus: 4H Assay for Monocyte Chemoattractant Protein-1 (MCP1) Biomarker Activity (AID 2283018); conditions: primary human endothelial cells (HUVEC); actives raise or lower the signal
In short: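 Human umbilical vein endothelial cells (4H system) exposed to chemicals for 24 h in 96-well format. MCP-1 measured by ELISA; bidirectional fitting against DMSO, with SRB total-protein staining in parallel cultures for cytotoxicity.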

[10] = biological target: human Vitamin D Receptor (VDR), VDR (gene 7421) (UniProt P11473); assay: ATG_VDR_TRANS: Attagene TRANS-FACTORIAL HepG2 Assay for human Vitamin D Receptor (VDR) (AID 2283022; active means hit-call score of the fitted dose curve at least 0.9, where 1 is the maximum)
In short: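 HepG2 cells were transiently transfected with multiple GAL4-UAS reporter units, so signal reflects exogenous chimeric receptor-Gal4 activity. After 24 h compound exposure, reporter mRNA was measured by RT-PCR, fluorescent labelling and capillary electrophoresis, fitted for gain of signal versus DMSO.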

Measured: AC50

Sequence of human Vitamin D Receptor (VDR), VDR (gene 7421) (P11473 whole entry, looked up, the tested form may be a part): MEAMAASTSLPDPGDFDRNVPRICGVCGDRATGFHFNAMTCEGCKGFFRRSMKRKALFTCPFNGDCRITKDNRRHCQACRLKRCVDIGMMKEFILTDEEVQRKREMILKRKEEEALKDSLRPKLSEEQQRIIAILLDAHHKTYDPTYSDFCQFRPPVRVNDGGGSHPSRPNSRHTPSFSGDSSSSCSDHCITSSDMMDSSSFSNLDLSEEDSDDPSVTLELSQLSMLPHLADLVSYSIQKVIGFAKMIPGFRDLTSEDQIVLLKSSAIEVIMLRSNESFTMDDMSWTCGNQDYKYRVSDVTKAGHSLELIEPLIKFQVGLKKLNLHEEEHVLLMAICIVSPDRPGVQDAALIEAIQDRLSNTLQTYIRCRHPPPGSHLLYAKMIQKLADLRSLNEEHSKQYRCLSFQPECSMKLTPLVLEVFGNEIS
Sequence of human Thyroid Receptor alpha (THRa1), THRA (gene 7067) (P10827 whole entry, looked up, the tested form may be a part): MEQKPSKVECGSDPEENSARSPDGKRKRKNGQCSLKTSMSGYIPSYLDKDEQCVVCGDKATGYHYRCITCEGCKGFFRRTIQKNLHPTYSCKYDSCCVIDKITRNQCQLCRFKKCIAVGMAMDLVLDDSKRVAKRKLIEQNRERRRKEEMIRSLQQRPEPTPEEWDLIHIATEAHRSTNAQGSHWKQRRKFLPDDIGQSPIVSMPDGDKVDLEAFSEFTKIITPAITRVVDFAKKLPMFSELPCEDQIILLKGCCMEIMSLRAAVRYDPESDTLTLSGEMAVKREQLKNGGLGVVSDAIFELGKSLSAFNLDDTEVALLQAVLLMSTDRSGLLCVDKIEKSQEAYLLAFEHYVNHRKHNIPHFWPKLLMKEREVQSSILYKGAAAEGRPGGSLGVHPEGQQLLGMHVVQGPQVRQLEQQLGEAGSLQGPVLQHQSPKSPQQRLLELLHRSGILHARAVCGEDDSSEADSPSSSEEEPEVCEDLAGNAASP
Sequence of E-selectin (Homo sapiens) (P16581 whole entry, looked up): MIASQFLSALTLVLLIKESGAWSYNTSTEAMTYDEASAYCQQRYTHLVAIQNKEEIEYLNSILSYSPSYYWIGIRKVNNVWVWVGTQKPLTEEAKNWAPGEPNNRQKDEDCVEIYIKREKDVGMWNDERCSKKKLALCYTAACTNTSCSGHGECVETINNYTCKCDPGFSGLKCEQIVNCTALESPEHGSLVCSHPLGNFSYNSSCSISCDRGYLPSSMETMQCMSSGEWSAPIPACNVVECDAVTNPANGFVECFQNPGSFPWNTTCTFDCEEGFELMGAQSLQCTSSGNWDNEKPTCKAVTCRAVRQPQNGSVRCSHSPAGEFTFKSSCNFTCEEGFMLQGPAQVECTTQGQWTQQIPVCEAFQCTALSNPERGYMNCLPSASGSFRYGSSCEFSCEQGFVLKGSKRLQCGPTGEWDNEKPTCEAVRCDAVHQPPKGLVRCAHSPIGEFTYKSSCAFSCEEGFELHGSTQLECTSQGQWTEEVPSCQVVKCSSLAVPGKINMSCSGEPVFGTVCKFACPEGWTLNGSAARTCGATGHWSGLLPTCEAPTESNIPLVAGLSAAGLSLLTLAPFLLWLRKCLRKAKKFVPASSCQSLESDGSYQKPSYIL

Cc1ccc(N)cc1
not listed: [9] | [10]
inactive: all other assays above

Oc1ccccc1Cl
not listed: [1] | [8]
inactive: all other assays above

COC(=O)Nc1nc2ccccc2[nH]1
inactive: [1] | [2] | [3] | [4] | [5] | [7]

CCOc1cccc(C2(N3CCN(c4ccccc4)CC3)CCC(C)CC2)c1 (stereo not drawn)
not listed: [1]
inactive: all other assays above

Clc1ccc(C(c2ccc(Cl)cc2)C(Cl)Cl)cc1
active: [2] 29.7 µM | [4] 13.9 µM | [5] 14.4 µM | [6] 15 µM | [7] 35.2 µM | [8] 19.3 µM
inactive: [1] | [3] | [10]

Clc1ccccc1Cl
not listed: [1]
inactive: all other assays above

O=C1CCCO1
not listed: [6] | [8] | [9]
inactive: all other assays above

Nc1ccc(Oc2ccc(N)cc2)cc1
not listed: [1] | [8] | [10]
inactive: all other assays above

CC(O)CCO (stereo not drawn)
not listed: [9]
inactive: all other assays above

C[N+](C)(C)CC1CO1 (stereo not drawn)
inactive: [1] | [2] | [3] | [4] | [5] | [7]

COP(=S)(OC)SCN1C(=O)c2ccccc2C1=O
inactive: [2] | [3] | [4] | [5] | [6] | [7]

CCCCCCCCOC(=O)c1ccc(C(=O)OCCCCCCCC)c(C(=O)OCCCCCCCC)c1
not listed: [1] | [6] | [10]
inactive: all other assays above

CC(C)(C)C(O)(CCc1ccc(Cl)cc1)Cn1cncn1 (stereo not drawn)
not listed: [1] | [6] | [8]
inactive: all other assays above

O=Cc1ccco1
not listed: [1] | [6] | [9]
inactive: all other assays above

Cc1ccc(N=C=O)cc1N=C=O
not listed: [1] | [6]
inactive: all other assays above

CS(=O)(=O)NC(=O)c1cc(Oc2ccc(C(F)(F)F)cc2Cl)ccc1[N+](=O)[O-]
inactive: [2] | [3] | [4] | [5] | [7] | [10]

c1ccc(C2CO2)cc1 (stereo not drawn)
inactive: [2] | [3] | [4] | [5] | [6] | [7]

CC(C)COC(=O)c1ccccc1C(=O)OCC(C)C
inactive: [3] | [7]
active: [2] 28.8 µM | [4] 37 µM | [9] 20 µM | [5] 32.3 µM | [8] 31.5 µM

CC(C)(O)c1cnn2c(-c3ccc(F)c(-c4c(F)cccc4C#N)c3)cnc2n1
active: [3] 31.6 µM | [4] 26.4 µM | [5] 30.4 µM | [8] 30.4 µM
inactive: [2] | [7]

c1ccc(N=Nc2ccccc2)cc1
not listed: [1] | [8] | [9]
inactive: all other assays above

OCCOCCO
not listed: [1] | [6] | [10]
inactive: all other assays above

Clc1ccc(Cl)c(Cl)c1
not listed: [1] | [6] | [9]
inactive: all other assays above

Brc1ccc(Oc2ccccc2)cc1
inactive: [3] | [4] | [5] | [7] | [10]
active: [2] 30.9 µM

C=CCc1ccc2c(c1)OCO2
inactive: [2] | [3] | [4] | [5] | [7]

CCCCC(CC)COC(=O)c1ccc(C(=O)OCC(CC)CCCC)c(C(=O)OCC(CC)CCCC)c1 (stereo not drawn)
inactive: [2] | [3] | [4] | [5] | [7] | [10]

CCC12COCN1COC2
inactive: [2] | [3] | [4] | [5] | [6] | [7]

CCN(CC)CCO
inactive: [2] | [3] | [4] | [5] | [7]

O=C(N[C@H](c1ccccc1)[C@@H]1CN2CCC1CC2)c1c(Cl)ccc(C(F)(F)F)c1Cl
inactive: [2] | [5] | [7] | [10]
active: [3] 44.5 µM | [4] 14.3 µM

CC(C)(C)OOC(C)(C)CCC(C)(C)OOC(C)(C)C
inactive: [2] | [3] | [4] | [9] | [5] | [7]

CC(C)N(Cc1ccccc1)C(=O)C(C)(C)C
not listed: [1] | [6] | [9]
inactive: all other assays above

CCCCOC(=O)c1ccccc1C(=O)OCc1ccccc1
inactive: [2] | [3] | [4] | [5] | [7]

Oc1ccc2ccc3cccc4ccc1c2c34
active: [2] 29.9 µM | [3] 32.4 µM | [4] 29.7 µM | [9] 14.2 µM | [5] 26.6 µM | [7] 37.6 µM
inactive: [10]

CCCCCOC(=O)c1ccccc1C(=O)OCCCCC
active: [5] 20 µM | [8] 32.2 µM
not listed: [1] | [10]
inactive: all other assays above

N#CC(Br)Br
inactive: [2] | [3] | [4] | [9] | [5] | [7]

O=C(Oc1ccc(Br)cc1)N1CCN2CCC1CC2
inactive: [2] | [3] | [4] | [5] | [6] | [7]

CCC(C)c1ccc(O)cc1 (stereo not drawn)
inactive: [2] | [3] | [4] | [5] | [6] | [7]

Cc1ccc(N)c(N)c1
inactive: [3] | [4] | [7] | [8]
active: [2] 6.22 µM | [5] 7.53 µM | [6] 3.17 µM

CC(C)(C)OOC(=O)c1ccccc1
not listed: [1] | [6] | [9]
inactive: all other assays above
